# Experimental data taken from the supplement of paper PMC8728848.
# The sample as a whole holds a higher share of the strongest signals than the screen did.
# Columns and labels:
# Assay in all cases: glycan array binding signal (z-score within array); higher = stronger binding
# Conditions in all cases: glycan notation: IUPAC condensed, linker removed
# [1] = biological target: Gal(b1-4)GlcNAc(b1-3)Gal(b1-4)GlcNAc(b1-3)GalNAc
# Summary of the method: (§1)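 From the Consortium for Functional Glycomics database, 3228 arrays were curated, keeping only those whose protein sequence was available. Binding is given as a within-array Z-score averaged across arrays sharing a protein sequence and across linkers. Negative Z-scores can be read as non-binding.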
# [2] = biological target: Gal(b1-4)GlcNAc(b1-3)[Fuc(a1-3)GlcNAc(b1-6)]Gal(b1-4)Glc
# Summary of the method: as §1
# Gal(b1-4)GlcNAc6P = biological target: Gal(b1-4)GlcNAc6P
# Summary of the method: as §1
# Gal6S(b1-4)Glc = biological target: Gal6S(b1-4)Glc
# Summary of the method: as §1
# [3] = biological target: GalNAc(a1-3)GalNAc(b1-3)Gal(a1-4)Gal(b1-4)Glc
# Summary of the method: as §1
# [4] = biological target: GalNAc(b1-3)Gal(a1-6)Gal(b1-4)Glc
# Summary of the method: as §1
# [5] = biological target: GalNAc(b1-4)GlcNAc(b1-2)Man(a1-3)[GalNAc(b1-4)GlcNAc(b1-2)Man(a1-6)]Man(b1-4)GlcNAc(b1-4)GlcNAc
# Summary of the method: as §1
# [6] = biological target: GlcNAc(b1-3)Gal(b1-4)GlcNAc(b1-2)Man(a1-3)[GlcNAc(b1-3)Gal(b1-4)GlcNAc(b1-2)Man(a1-6)]Man(b1-4)GlcNAc(b1-4)GlcNAc
# Summary of the method: as §1
# [7] = biological target: GlcNAc(b1-3)Gal(b1-4)GlcNAc(b1-3)Gal(b1-4)GlcNAc(b1-3)Gal(b1-4)GlcNAc(b1-2)Man(a1-3)[GlcNAc(b1-3)Gal(b1-4)GlcNAc(b1-3)Gal(b1-4)GlcNAc(b1-3)Gal(b1-4)GlcNAc(b1-2)Man(a1-6)]Man(b1-4)GlcNAc(b1-4)GlcNAc
# Summary of the method: as §1
# [8] = biological target: GlcNAc(b1-3)Gal(b1-4)GlcNAc(b1-3)Gal(b1-4)GlcNAc(b1-3)Gal(b1-4)GlcNAc(b1-2)Man(a1-3)[GlcNAc(b1-3)Gal(b1-4)GlcNAc(b1-3)Gal(b1-4)GlcNAc(b1-3)Gal(b1-4)GlcNAc(b1-2)Man(a1-6)]Man(b1-4)GlcNAc(b1-4)[Fuc(a1-6)]GlcNAc
# Summary of the method: as §1
# [9] = biological target: GlcNAc(b1-3)[GlcNAc(b1-6)]Gal(b1-4)GlcNAc
# Summary of the method: as §1
# [10] = biological target: GlcNAc(b1-4)GlcNAc(b1-4)GlcNAc
# Summary of the method: as §1
# [11] = biological target: GlcNAc(b1-4)[GlcNAc(b1-6)]GalNAc
# Summary of the method: as §1
# [12] = biological target: GlcNAc(b1-6)Gal(b1-4)GlcNAc
# Summary of the method: as §1
# [13] = biological target: Man(a1-3)[Man(a1-6)]Man(a1-6)[Man(a1-3)]Man(b1-4)GlcNAc(b1-4)GlcNAc
# Summary of the method: as §1
# [14] = biological target: Neu5Ac(a2-3)Gal(b1-3)GalNAc
# Summary of the method: as §1
# [15] = biological target: Neu5Ac(a2-3)Gal(b1-3)GlcNAc(b1-2)Man(a1-3)[Neu5Ac(a2-3)Gal(b1-3)GlcNAc(b1-2)Man(a1-6)]Man(b1-4)GlcNAc(b1-4)GlcNAc
# Summary of the method: as §1
# [16] = biological target: Neu5Ac(a2-3)Gal(b1-3)GlcNAc(b1-6)GalNAc
# Summary of the method: as §1
# [17] = biological target: Neu5Ac(a2-3)Gal(b1-3)[Fuc(a1-4)]GlcNAc(b1-3)Gal(b1-4)[Fuc(a1-3)]GlcNAc
# Summary of the method: as §1
# [18] = biological target: Neu5Ac(a2-3)Gal(b1-4)GlcNAc(b1-3)Gal(b1-4)GlcNAc(b1-3)Gal(b1-4)GlcNAc(b1-2)Man(a1-3)[Neu5Ac(a2-3)Gal(b1-4)GlcNAc(b1-3)Gal(b1-4)GlcNAc(b1-3)Gal(b1-4)GlcNAc(b1-2)Man(a1-6)]GalNAc
# Summary of the method: as §1
# [19] = biological target: Neu5Ac(a2-3)Gal(b1-4)GlcNAc(b1-6)[Neu5Ac(a2-3)Gal(b1-3)]GalNAc
# Summary of the method: as §1
# [20] = biological target: Neu5Ac(a2-3)Gal6S(b1-4)[Fuc(a1-3)]GlcNAc
# Summary of the method: as §1
# Neu5Ac(a2-6)Gal(b1-4)Glc = biological target: Neu5Ac(a2-6)Gal(b1-4)Glc
# Summary of the method: as §1
# [21] = biological target: Neu5Ac(a2-6)Gal(b1-4)GlcNAc(b1-2)Man(a1-3)[Man(a1-6)]Man(b1-4)GlcNAc(b1-4)GlcNAc
# Summary of the method: as §1
# [22] = biological target: Neu5Ac(a2-6)Gal(b1-4)GlcNAc(b1-3)Gal(b1-4)GlcNAc
# Summary of the method: as §1
# [23] = biological target: Neu5Ac(a2-6)Gal(b1-4)GlcNAc(b1-6)[Gal(b1-3)]GalNAc
# Summary of the method: as §1
# [24] = biological target: Neu5Ac(a2-8)Neu5Ac(a2-8)Neu5Ac(a2-3)Gal(b1-4)Glc
# Summary of the method: as §1
# [25] = biological target: Neu5Gc(a2-6)Gal(b1-4)GlcNAc
# Summary of the method: as §1
binder,measurement,setting,value
rCnSL-proA (Clitocybe nebularis) (protein) AAFFSLVVLLALLPFGIHASALPSTELTPRVNPNLPGPNDVFVGFRGTNNIVGAIYEKDGIKDTPLNNGADAEMGPGSYITDGLFTARIFASGSAGNNPGTTATVCKIYASGVQWRGAPKGYIPVAYFGNGPTAEQRRQTYLRTLGLPGTAIRFGNLNTNPGQGPTAPRQMVVPPGPLRSLLKASCFPAADTRLPQTLHYFEKRVDWNIITAADSQTWGH,glycan array binding signal (z-score),[1],1.57
same,glycan array binding signal (z-score),[2],0.661
same,glycan array binding signal (z-score),Gal(b1-4)GlcNAc6P,-1.27
same,glycan array binding signal (z-score),Gal6S(b1-4)Glc,-0.662
same,glycan array binding signal (z-score),[3],-0.574
same,glycan array binding signal (z-score),[4],0.329
same,glycan array binding signal (z-score),[5],3.42
same,glycan array binding signal (z-score),[6],0.077
same,glycan array binding signal (z-score),[7],-0.215
same,glycan array binding signal (z-score),[8],0.698
same,glycan array binding signal (z-score),[9],-0.723
same,glycan array binding signal (z-score),[10],-0.208
same,glycan array binding signal (z-score),[11],-0.002
same,glycan array binding signal (z-score),[12],-0.312
same,glycan array binding signal (z-score),[13],0.14
same,glycan array binding signal (z-score),[14],-0.476
same,glycan array binding signal (z-score),[15],5.37
same,glycan array binding signal (z-score),[16],0.201
same,glycan array binding signal (z-score),[17],-0.238
same,glycan array binding signal (z-score),[18],4.1
same,glycan array binding signal (z-score),[19],-0.211
same,glycan array binding signal (z-score),[20],-0.672
same,glycan array binding signal (z-score),Neu5Ac(a2-6)Gal(b1-4)Glc,-0.233
same,glycan array binding signal (z-score),[21],-0.337
same,glycan array binding signal (z-score),[22],-0.269
same,glycan array binding signal (z-score),[23],-0.387
same,glycan array binding signal (z-score),[24],-0.436
same,glycan array binding signal (z-score),[25],-0.088
